Measurements taken from PubChem BioAssay AID1159580 (chemical genetic matrix, 2015).
The whole screen tested about 5,500 compounds, of which about 2,000 (36%) were called active. Not shown: some 18% with an inconclusive outcome. Rule as the data show it: active = normalized growth mostly below about 0.91 (no sharp cut-off); inconclusive = no clear call, values can overlap the other calls; inactive = mostly above about 0.92. This is one part of the list.

Test: chemical genetic growth profiling, strain panel (AID 1159580);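 also: tested at 20 µM; growth read once vehicle control cultures reached saturation at 30 °C; 1 = growth at the plate median or of vehicle wells; lower values mean less growth of the strain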
Conditions: growth OD
[1] = S. cerevisiae deletion strains, locus YAL013W, strain DEP1, stronger effect = lower value
[2] = S. cerevisiae deletion strains, locus YDR150W, strain NUM1, stronger effect = lower value
[3] = S. cerevisiae deletion strains, locus YGR078C, strain PAC10, stronger effect = lower value
[4] = S. cerevisiae deletion strains, locus YJR075W, strain HOC1, stronger effect = lower value
[5] = S. cerevisiae deletion strains, locus YMR307W, strain GAS1, stronger effect = lower value
[6] = S. cerevisiae deletion strains, locus YNL128W, strain TEP1, stronger effect = lower value
[7] = S. cerevisiae deletion strains, locus YNL153C, strain GIM3, stronger effect = lower value
[8] = S. cerevisiae deletion strains, locus YNL322C, strain KRE1, stronger effect = lower value
[9] = S. cerevisiae deletion strains, locus YPL055C, strain LGE1, stronger effect = lower value
[10] = S. cerevisiae deletion strains, locus YPL241C, strain CIN2, stronger effect = lower value

Measured: normalized growth

NC(=S)NCCCC(N)C(=O)O (centres undefined)
inactive: [1] 1.01 | S. cerevisiae deletion strains, locus YAL040C, strain CLN3, stronger effect = lower value 1 | S. cerevisiae deletion strains, locus YCL061C, strain MRC1 (second series), stronger effect = lower value 1.01 | [2] 1.01 | S. cerevisiae deletion strains, locus YDR363W, strain ESC2, stronger effect = lower value 1.02 | S. cerevisiae deletion strains, locus YER002W, strain NOP16, stronger effect = lower value 1.02 | [3] 1.01 | [4] 1.02 | [5] 1.01 | [6] 1.03 | [7] 1.01 | S. cerevisiae deletion strains, locus YNL175C, strain NOP13, stronger effect = lower value 1.03 | S. cerevisiae deletion strains, locus YNL197C, strain WHI3, stronger effect = lower value 1.01 | S. cerevisiae deletion strains, locus YNL224C, strain SQS1, stronger effect = lower value 1.02 | [8] 1.02 | S. cerevisiae deletion strains, locus YOR083W, strain WHI5 (second series), stronger effect = lower value 0.994 | [9] 1.03 | [10] 1.01

CCc1cccc(CC)c1N(COC)C(=O)CCl
inactive: [1] 1 | S. cerevisiae deletion strains, locus YBR021W, strain FUR4, stronger effect = lower value 1.01 | S. cerevisiae deletion strains, locus YBR229C, strain ROT2, stronger effect = lower value 1.01 | S. cerevisiae deletion strains, locus YCL029C, strain bik1, stronger effect = lower value 1.02 | S. cerevisiae deletion strains, locus YDL035C, strain GPR1, stronger effect = lower value 1.02 | S. cerevisiae deletion strains, locus YDL074C, strain BRE1, stronger effect = lower value 1.03 | S. cerevisiae deletion strains, locus YDL101C, strain DUN1, stronger effect = lower value 1.01 | S. cerevisiae deletion strains, locus YDL134C, strain PPH21, stronger effect = lower value 1.01 | S. cerevisiae deletion strains, locus YDL185W, strain tfp1, stronger effect = lower value 1.02 | S. cerevisiae deletion strains, locus YDL192W, strain arf1, stronger effect = lower value 1.03 | S. cerevisiae deletion strains, locus YDR101C, strain arx1, stronger effect = lower value 1.02 | [2] 0.995 | S. cerevisiae deletion strains, locus YDR162C, strain NBP2, stronger effect = lower value 0.999 | S. cerevisiae deletion strains, locus YDR318W, strain mcm21, stronger effect = lower value 1.02 | S. cerevisiae deletion strains, locus YDR388W, stronger effect = lower value 1.02 | S. cerevisiae deletion strains, locus YDR502C, strain sam2, stronger effect = lower value 1.02 | S. cerevisiae deletion strains, locus YEL061C, strain CIN8, stronger effect = lower value 1 | S. cerevisiae deletion strains, locus YER110C, stronger effect = lower value 1.01 | S. cerevisiae deletion strains, locus YER155C, strain BEM2, stronger effect = lower value 1 | S. cerevisiae deletion strains, locus YER167W, strain BCK2, stronger effect = lower value 1 | S. cerevisiae deletion strains, locus YGL078C, strain dbp3, stronger effect = lower value 1.02 | S. cerevisiae deletion strains, locus YGL086W, strain mad1, stronger effect = lower value 0.999 | S. cerevisiae deletion strains, locus YGL248W, strain PDE1, stronger effect = lower value 1.01 | [3] 1.01 | S. cerevisiae deletion strains, locus YGR135W, strain pre9, stronger effect = lower value 1.02 | S. cerevisiae deletion strains, locus YGR229C, strain SMI1, stronger effect = lower value 1.02 | S. cerevisiae deletion strains, locus YGR252W, strain gcn5, stronger effect = lower value 1.05 | S. cerevisiae deletion strains, locus YHR030C, strain SLT2, stronger effect = lower value 1 | S. cerevisiae deletion strains, locus YHR079C, strain IRE1 (second series), stronger effect = lower value 1.02 | S. cerevisiae deletion strains, locus YHR094C, strain hxt1, stronger effect = lower value 1.02 | S. cerevisiae deletion strains, locus YHR129C, strain ARP1, stronger effect = lower value 1 | S. cerevisiae deletion strains, locus YHR200W, strain rpn10, stronger effect = lower value 1.02 | S. cerevisiae deletion strains, locus YIL066C, strain RNR3, stronger effect = lower value 1.01 | S. cerevisiae deletion strains, locus YIL073C, strain SPO22, stronger effect = lower value 1.11 | S. cerevisiae deletion strains, locus YIL125W, strain kgd1, stronger effect = lower value 1.01 | S. cerevisiae deletion strains, locus YIR030C, strain dcg1, stronger effect = lower value 1.03 | S. cerevisiae deletion strains, locus YJL095W, strain BCK1, stronger effect = lower value 1.02 | S. cerevisiae deletion strains, locus YJL134W, strain LCB3, stronger effect = lower value 1.01 | S. cerevisiae deletion strains, locus YJL168C, strain set2, stronger effect = lower value 1.03 | S. cerevisiae deletion strains, locus YJL187C, strain SWE1 (second series), stronger effect = lower value 1 | S. cerevisiae deletion strains, locus YJR043C, strain POL32, stronger effect = lower value 1.01 | [4] 1.01 | S. cerevisiae deletion strains, locus YKL009W, strain mrt4, stronger effect = lower value 1.05 | S. cerevisiae deletion strains, locus YKL068W, stronger effect = lower value 0.999 | S. cerevisiae deletion strains, locus YKL085W, strain MDH1 (second series), stronger effect = lower value 1.01 | S. cerevisiae deletion strains, locus YKL085W, strain MDH1, stronger effect = lower value 1.01 | S. cerevisiae deletion strains, locus YKL190W, strain CNB1, stronger effect = lower value 0.992 | S. cerevisiae deletion strains, locus YKR001C, strain vps1, stronger effect = lower value 1.04 | S. cerevisiae deletion strains, locus YLR039C, strain RIC1, stronger effect = lower value 1 | S. cerevisiae deletion strains, locus YLR058C, strain SHM2, stronger effect = lower value 1.01 | S. cerevisiae deletion strains, locus YLR102C, strain apc9, stronger effect = lower value 1.03 | S. cerevisiae deletion strains, locus YLR262C, strain YPT6, stronger effect = lower value 1.02 | S. cerevisiae deletion strains, locus YLR268W, strain sec22, stronger effect = lower value 1.02 | S. cerevisiae deletion strains, locus YLR330W, strain CHS5, stronger effect = lower value 1.01 | S. cerevisiae deletion strains, locus YLR342W, strain FKS1 (second series), stronger effect = lower value 1 | S. cerevisiae deletion strains, locus YLR371W, strain rom2, stronger effect = lower value 1.02 | S. cerevisiae deletion strains, locus YLR418C, strain cdc73, stronger effect = lower value 1.05 | S. cerevisiae deletion strains, locus YML016C, strain PPZ1, stronger effect = lower value 1 | S. cerevisiae deletion strains, locus YML032C, strain rad52, stronger effect = lower value 1.03 | S. cerevisiae deletion strains, locus YML124C, strain tub3, stronger effect = lower value 1.01 | S. cerevisiae deletion strains, locus YMR078C, strain ctf18, stronger effect = lower value 1.02 | S. cerevisiae deletion strains, locus YMR223W, strain ubp8, stronger effect = lower value 1.02 | S. cerevisiae deletion strains, locus YMR263W, strain SAP30, stronger effect = lower value 0.997 | [5] 1.01 | S. cerevisiae deletion strains, locus YNL067W, strain RPL9B, stronger effect = lower value 1 | [6] 1.01 | [7] 1 | S. cerevisiae deletion strains, locus YNL233W, strain BNI4, stronger effect = lower value 1.01 | S. cerevisiae deletion strains, locus YNL250W, strain rad50, stronger effect = lower value 1.02 | S. cerevisiae deletion strains, locus YNL271C, strain bni1, stronger effect = lower value 1.03 | S. cerevisiae deletion strains, locus YNL298W, strain CLA4, stronger effect = lower value 1.03 | S. cerevisiae deletion strains, locus YNL307C, strain MCK1, stronger effect = lower value 1.03 | [8] 1 | S. cerevisiae deletion strains, locus YNR052C, strain pop2, stronger effect = lower value 1.03 | S. cerevisiae deletion strains, locus YOL006C, strain TOP1, stronger effect = lower value 1.05 | S. cerevisiae deletion strains, locus YOL012C, strain htz1 1.33 | S. cerevisiae deletion strains, locus YOL147C, strain pex11, stronger effect = lower value 1.02 | S. cerevisiae deletion strains, locus YOR061W, strain CKA2, stronger effect = lower value 0.999 | S. cerevisiae deletion strains, locus YOR069W, strain VPS5, stronger effect = lower value 0.999 | S. cerevisiae deletion strains, locus YOR136W, strain idh2, stronger effect = lower value 1.02 | S. cerevisiae deletion strains, locus YOR144C, strain elg1, stronger effect = lower value 1.02 | S. cerevisiae deletion strains, locus YOR184W, strain ser1, stronger effect = lower value 1.04 | S. cerevisiae deletion strains, locus YOR316C, strain cot1, stronger effect = lower value 1.03 | [9] 1.02 | [10] 1.01 | S. cerevisiae deletion strains, locus YPR119W, strain clb2, stronger effect = lower value 1.02 | S. cerevisiae deletion strains, locus YPR141C, strain kar3, stronger effect = lower value 1.03 | S. cerevisiae deletion strains, locus YPR163C, strain tif3, stronger effect = lower value 1.03 | S. cerevisiae deletion strains, locus YPR167C, strain met16, stronger effect = lower value 1.02 | S. cerevisiae deletion strains, strain wtn01, stronger effect = lower value 1.01 | S. cerevisiae strains, strain wild type, stronger effect = lower value 1
